Experimental findings from PubChem BioAssay (NCI) are described below.

Each structure is given as a SMILES string. The panel holds about 83,000 compounds, 20% with a hit somewhere; the sample as a whole holds those more often.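 In brief: 96-well plates, 48 h treatment, single concentration, percent growth endpoint.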 Unmarked numbers belong to inactive results. Calls of active or inactive are those of the source. Rule for the calls: active = growth percent below 10; inactive = the rest.

The test deals with HL-60(TB) leukemia. As to the kind of experiment: NCI-60 one-dose screen, 48 h (100 = growth as untreated, 0 = no growth, -100 = all killed).

Regarding `CCCCCCCCCCCCCCCc1ccc(Cl)c(O)c1Cl` (tested in a mixture with another compound), the growth (0.25 µM) is 18.3%.

As to `CNC(=O)c1cc(Oc2ccc(CC(=O)Nc3cc(C(C)(C)C)nn3C)cc2)ccn1`, the growth (1 µM) was 85.3%.

`CC/C(=C(\c1ccccc1)c1ccc(OCCN(C)C)cc1)c1ccccc1`: where the note is “12.5 µM”, the growth was -57.1% (active).

With `O=c1[nH]cc(F)c(=O)[nH]1`, the growth (25 µM) was 47.9%.
